Rows were chosen to be rich in hits. Some 4.3% of all compounds tested hit in one or more screens of this group.
DRD3 antagonist – blocks the human D3 dopamine receptor; max response, negative = inhibition, %; hit rate 2.5% among 360,000; D3R cells, DiscoveRx beta-arrestin luminescence, antagonist mode; active compounds read low; P35462; AID 652054; in the data active means max response below about -50%; inconclusive means no clear call, values can overlap the other calls; further: on the % scale 0 is the no-effect control and ±100 the full control effect
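Cells plated overnight at 1500 cells/well, then exposed to library compounds with dopamine controls for 90 minutes at 37 degrees C. DiscoveRx reagent added for 30–60 minutes at room temperature; luminescence read, quantitative HTS format.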
DRD3 agonist – activates the human D3 dopamine receptor; D3R DiscoveRx beta-arrestin cells, luminescence, 90 min; P35462; max activation, %; hit rate 0.58% among 410,000; AID 652048; in the data active means max activation above about 30%; further: 0% is about no effect
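Agonist-mode cell screen: cells plated at 1500/well and incubated overnight at 37 °C, then exposed to library compounds for 90 min at 37 °C. Detection reagent was added for 30–60 min at room temperature, and luminescence was read.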
GLP1R ag – activates the human GLP-1 receptor; P43220; HEK293 GLP-1R CRE-luciferase, luminescence, 4-6 h; cells express a hypersensitive GLP-1R form; Potency, µM (series often up to 45.6 µM), for the others: at the highest dose activation, actives largely listed as activators; hit rate 0.007% among 380,000; AID 624172; further: potency means the concentration at half of the fitted maximal effect; % of control where 0% means no effect
Target sequence (P43220 whole entry, looked up): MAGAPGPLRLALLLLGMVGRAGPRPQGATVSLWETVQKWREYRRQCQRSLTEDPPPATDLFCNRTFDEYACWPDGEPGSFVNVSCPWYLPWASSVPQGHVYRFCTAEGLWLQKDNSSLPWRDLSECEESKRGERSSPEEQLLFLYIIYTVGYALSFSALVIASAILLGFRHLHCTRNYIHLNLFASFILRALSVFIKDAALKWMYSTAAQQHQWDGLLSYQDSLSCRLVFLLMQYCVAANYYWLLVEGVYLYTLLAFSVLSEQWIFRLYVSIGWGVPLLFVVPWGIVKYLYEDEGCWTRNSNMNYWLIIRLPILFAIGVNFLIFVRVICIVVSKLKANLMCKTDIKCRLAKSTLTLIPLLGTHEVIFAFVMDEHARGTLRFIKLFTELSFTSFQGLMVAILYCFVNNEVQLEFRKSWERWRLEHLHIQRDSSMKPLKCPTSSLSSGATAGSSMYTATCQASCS
GLP1R inv ag – inverse agonists of human GLP-1 receptor | P43220 | Potency, µM (doses to about 38.3 µM), for the others: at the highest dose activity change, negative = inhibition, hits mostly inhibitors | HEK293 GLP-1R CRE-luciferase, luminescence, 24 h; GLP-1R form is constitutively active | hit rate 1.6% among 410,000 | AID 624417; further: potency means the concentration at half of the fitted maximal effect; on the % scale 0 is the no-effect control and ±100 the full control effect; nearly all actives have a fitted effect of over 55% in size
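Stable HEK293 clone (constitutively active GLP-1R + cAMP-response luciferase); 200 cells/uL plated, 12 h pre-culture, compound 24 hr, 37 deg C/5% CO2; detection reagent 12 min RT; luminescence.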
* marks the source's active call; other numbers are inactive results; ! = not confirmed by another sample. Unless noted, the call rests on the fitted dose curve; in most records, active means well fitted curve in the direction sought with a large enough effect; inconclusive means small, poorly fitted or top-dose-only effect, or another doubt; inactive means no such curve, though single readings can be large; an effect the other way counts as inactive or inconclusive.

Screening Cc1cccc(-c2nc(SCc3cc(=O)c4c(C)cc(C)cc4[nH]3)n[nH]2)c1 returned DRD3 agonist 4.2 and GLP1R inv ag 1.3%.
CC1CCCN(CCOc2cccc(Oc3ccccc3)c2)C1 (configuration not stated) was read as DRD3 antagonist -60.7*, DRD3 agonist -29.1, GLP1R ag 8.3% and GLP1R inv ag inconclusive.
For COc1ccc(NS(=O)(=O)c2cccc(C(=O)NCC3(N4CCCCC4)CCCCC3)c2)cc1 the results were DRD3 antagonist -8.0, DRD3 agonist -9.5, GLP1R ag -13.6% and GLP1R inv ag 16.5%.
Screening Cc1ccccc1-n1ncc2c(SCC(=O)NC3CCCC3)ncnc21 returned DRD3 antagonist 11.0, DRD3 agonist 6.5, GLP1R ag -1.0% and GLP1R inv ag -34.1%.
Cc1cc(C)nc(SCCC(=O)N2CCOCC2)n1 was read as DRD3 antagonist 2.1, DRD3 agonist 1.2, GLP1R ag -4.6% and GLP1R inv ag 12.8%.
Screening Cc1cc(-c2nnc3n2N=C(C(C)(C)C)CS3)n[nH]1 returned DRD3 antagonist -52.0*, DRD3 agonist -7.5, GLP1R ag -1.8% and GLP1R inv ag 26.4%.
Screening C=CC(=O)N1C/C(=C/c2ccc(F)cc2)C(=O)/C(=C\c2ccc(F)cc2)C1 returned DRD3 antagonist -61.2*, DRD3 agonist -5.0, GLP1R ag -7.0% and GLP1R inv ag inconclusive.
`CCc1ccc(S(=O)(=O)/N=C2\C=C(Nc3ccc(O)cc3)C(=O)c3ccccc32)cc1` gave DRD3 antagonist -89.8*, DRD3 agonist -30.1, GLP1R ag -9.2% and GLP1R inv ag inconclusive.
Screening Cc1cc(S(=O)(=O)C(CNC(=O)c2ccc(OC(C)C)cc2)c2cccs2)ccc1F (configuration not stated) returned DRD3 agonist -9.0 and GLP1R inv ag -0.7%.
Screening C=CCNC(=S)NNC(=O)c1cccn(Cc2ccc(Cl)cc2)c1=O returned DRD3 antagonist -66.5*, DRD3 agonist -3.7, GLP1R ag 4.8% and GLP1R inv ag -18.2%.
Screening CCn1cc(CN2CCCC(C(=O)c3ccc(-c4ccccc4)cc3)C2)cn1 (configuration not stated) returned DRD3 antagonist -6.2, DRD3 agonist -3.4, GLP1R ag 9.9% and GLP1R inv ag 8.91µM*.
`CCOc1ccc(Nc2cc(C)nc3nc(Cc4ccc(Cl)cc4)nn23)cc1` gave DRD3 agonist 0.1 and GLP1R inv ag -5.5%.
`O=C1C(=O)N(CCS(=O)(=O)c2ccccc2)c2ccc(Cl)cc21` gave DRD3 antagonist -75.0*, DRD3 agonist -22.6, GLP1R ag 0.3% and GLP1R inv ag inconclusive.
`S=c1[nH]nc(-c2cccs2)n1/N=C/c1cn(-c2ccccc2)nc1-c1cccs1` gave DRD3 antagonist 14.2, DRD3 agonist 30.4*, GLP1R ag 17.1% and GLP1R inv ag 20.6%.
For CC(=O)N1CCOc2cc(S(=O)(=O)NCc3ccc(C)cc3)c(C)cc21 the results were DRD3 agonist -7.4 and GLP1R inv ag 3.4%.
COc1cc2c(cc1OC)n(CC(=O)Nc1ccc(C)cc1C)c(=O)n1nc(-c3ccccc3)nc21 was read as DRD3 agonist 0.1, GLP1R ag 1.7% and GLP1R inv ag 6.3%.
`C=Cc1ccc(Cn2ccn(-c3ccc(F)c(F)c3)c(=O)c2=O)cc1` gave DRD3 agonist -18.5 and GLP1R inv ag 10.6%.
Screening C=CCN(Cc1cc(OC)ccc1OC)C(=O)c1cc2ccc(OC)cc2[nH]1 returned DRD3 antagonist -15.6, DRD3 agonist 0.6, GLP1R ag 10.8% and GLP1R inv ag 11.2µM*.
Screening CCOC(=O)C1=C(CN2CCC(C)CC2)NC(=O)NC1c1ccc(F)cc1 (configuration not stated) returned DRD3 agonist 2.2 and GLP1R inv ag inconclusive.
Cc1ccc(SCC(=O)Nc2ccc(N3CCN(C)CC3)c(F)c2)c(C)c1 was read as DRD3 antagonist -98.1*, DRD3 agonist -2.8, GLP1R ag -6.2% and GLP1R inv ag inconclusive.
Screening CC1=C(C(=O)Nc2ccccc2)C(c2ccncc2)n2nc(SCc3ccccc3F)nc2N1 (configuration not stated) returned DRD3 agonist -18.4, GLP1R ag -0.7% and GLP1R inv ag 9.0%.
Cc1ccc(-c2nnc(SCC(=O)NC(C)(C)C)nc2-c2ccc(C)cc2)cc1 was read as DRD3 agonist -1.3 and GLP1R inv ag 11.2µM*.
For O=C(O)C1CCN(c2ccc(Cl)nn2)CC1 the results were DRD3 antagonist -16.6, DRD3 agonist -3.3, GLP1R ag -6.8% and GLP1R inv ag 6.8%.
Screening CCN(CC(=O)Nc1cc(Cl)ccc1Cl)C(=O)c1ccc(-n2cccn2)cc1 returned DRD3 antagonist 0.8, DRD3 agonist -1.5, GLP1R ag 2.8% and GLP1R inv ag inconclusive.
Screening N#Cc1cn(CC(=O)N2CCc3ccccc3C2)c2ccccc12 returned DRD3 antagonist -53.3*, DRD3 agonist -10.0, GLP1R ag 1.0% and GLP1R inv ag inconclusive.
COc1ccc(SN=C2C(C)=CC(=O)C=C2C)cc1 was read as DRD3 antagonist inconclusive, DRD3 agonist -17.1, GLP1R ag 15.5% and GLP1R inv ag 20.7%.
COc1ccc(C(=O)C2CCCN(Cc3ccc(C#CCCO)cc3)C2)c(OC)c1 (configuration not stated) was read as DRD3 antagonist -115.6*, DRD3 agonist -18.9, GLP1R ag 8.9% and GLP1R inv ag inconclusive.
For COc1ccc(C(=O)Nc2ccc3c(c2)nc(CCNC(C)=O)n3C)cc1 the results were DRD3 antagonist 7.2, DRD3 agonist 11.1, GLP1R ag 9.0% and GLP1R inv ag -7.8%.
For CCC(CO)Oc1cc(NCc2ccncc2)c2ncn(C(C)C)c2c1 (configuration not stated) the results were DRD3 antagonist 0.8, DRD3 agonist 56.1*, GLP1R ag 10.1% and GLP1R inv ag 47.7%.
O=C(NC1CC1)c1ccc(Cn2c(SCc3cccc(F)c3)nc3cccnc32)cc1 was read as DRD3 agonist -6.9 and GLP1R inv ag -10.2%.
For CCOc1ccccc1/C=N\Nc1cnn(Cc2ccccc2)c(=O)c1Cl the results were DRD3 antagonist 30.4, DRD3 agonist 3.7, GLP1R ag 13.5% and GLP1R inv ag 7.94µM*.
O=C(Cn1c2[n+](c3ccc(C(F)(F)F)cc31)CCCCC2)Nc1ccccc1 was read as DRD3 antagonist -51.4*, DRD3 agonist -33.1, GLP1R ag -1.0% and GLP1R inv ag 7.3%.
`COc1cc(CN2CCC(C)CC2)ccc1OCc1ccccc1` gave DRD3 antagonist inconclusive, DRD3 agonist -24.9, GLP1R ag 9.6% and GLP1R inv ag inconclusive.
For COc1ccc(C2c3c(n(C)c4ccccc34)C(=O)N2CC(=O)Nc2ccc(C)c(Cl)c2)cc1 (configuration not stated) the results were DRD3 agonist -10.4 and GLP1R inv ag -20.9%.
Screening COc1ccccc1NC(=O)C(=O)/C=C(\O)c1ccccc1 returned DRD3 antagonist -8.2, DRD3 agonist 21.2, GLP1R ag 8.6% and GLP1R inv ag 13.5%.

Screening results deposited in PubChem BioAssay by National Center for Advancing Translational Sciences (NCATS).
